Screening data: PubChem BioAssay, National Center for Advancing Translational Sciences (NCATS)
Compounds with a hit are over-represented: about 2.4% of the library has one in this group of screens.
Epigenetic derep – Quantitative High-Throughput Screen for Regulators of Epigenetic Control; 0.2% of 280,000 active; Potency, µM (top dose mostly 53.9 µM), actives largely listed as activators; murine LDR cells, GFP reporter derepression, 30 h; AID 1865, 2009; also: nearly all actives have a fitted effect of over 60% in size
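Murine LDR cells bearing a silenced CMV-driven GFP reporter were exposed to compound for 30 h at 37 C. After PBS washes, GFP-positive cells (20-120 um objects) counted by laser-scanning microplate cytometry.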
Nrf2 inh – Nrf2 qHTS screen for inhibitors | AID 504444, 2011 | 2.1% of 360,000 active | A549 ARE-Fluc reporter, luciferase luminescence, 18-24 h | Potency, µM (series often up to 46 µM), hits mostly inhibitors; also: nearly all actives have a fitted effect of over 60% in size
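Cells were seeded and rested 2 h, then exposed to compounds for 18-24 h. CellTiter-Fluor was read first as a viability measure. BugLite was added 15 min before the final luminescent read of ARE-luciferase activity in A549 cells.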
PINK1 modulator – A Quantitative High throughput Screen to Identify Chemical Modulators of PINK1 Expression; PINK1 immunofluorescence, high-content cytometry, 24 h; Potency, µM (doses to about 76.6 µM), most hits filed as activators; 0.2% of 410,000 active; active = well fitted activation curve with a large enough effect; inconclusive = small, poorly fitted or top-dose-only effect; cell line not stated here; also: nearly all actives have a fitted effect of over 65% in size
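Readout is PINK1 immunofluorescence, quantified alongside mitochondrial, cell and nuclear markers by laser-scanning microplate cytometry. Cells from a stable line were exposed to compound titrations (5 concentrations) for 24 hours, with CCCP controls.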
A549 tox-1 – Nrf2 qHTS screen for inhibitors: counterscreen for cytotoxicity; Potency, µM (doses to about 46 µM), most hits filed as inhibitors; A549 ARE-Fluc cells, CellTiter-Fluor viability, 18-24 h; 0.16% of 390,000 active
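Cytotoxicity counterscreen: CellTiter-Fluor fluorescence was measured in A549 ARE_Fluc cells after 18-24 h of compound exposure in a concentration series. The subsequent BugLite luminescent read reports ARE-luciferase activity.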
Nrf2 ARE act – qHTS of Nrf2 Activators | 0.31% of 410,000 active | AREc32 ARE-luciferase reporter (MCF7-derived line), luminescence, 24 h | Potency, µM (series often up to 46.1 µM), actives largely listed as activators; also: nearly all actives have a fitted effect of over 65% in size
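ARE activation measured as luciferase luminescence (Steady-Glo, 30 min RT) in AREc32_Fluc cells after 24 hr compound exposure at 37 deg C, 5% CO2; cells seeded overnight at 1000/well in OPTI-MEM, 5% FBS.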
FLuc counter 3 – Nrf2 qHTS screen for inhibitors: Purified Fluc Biochemical Counterscreen for Hit Validation; 4% of 1,400 active; shares compounds with Nrf2 inh; Potency, µM (series often up to 57.5 µM), actives largely listed as inhibitors; purified firefly luciferase, luminescence inhibition; AID 720522, 2013; also: nearly all actives have a fitted effect of over 65% in size
Target sequence (P08659 whole entry, looked up): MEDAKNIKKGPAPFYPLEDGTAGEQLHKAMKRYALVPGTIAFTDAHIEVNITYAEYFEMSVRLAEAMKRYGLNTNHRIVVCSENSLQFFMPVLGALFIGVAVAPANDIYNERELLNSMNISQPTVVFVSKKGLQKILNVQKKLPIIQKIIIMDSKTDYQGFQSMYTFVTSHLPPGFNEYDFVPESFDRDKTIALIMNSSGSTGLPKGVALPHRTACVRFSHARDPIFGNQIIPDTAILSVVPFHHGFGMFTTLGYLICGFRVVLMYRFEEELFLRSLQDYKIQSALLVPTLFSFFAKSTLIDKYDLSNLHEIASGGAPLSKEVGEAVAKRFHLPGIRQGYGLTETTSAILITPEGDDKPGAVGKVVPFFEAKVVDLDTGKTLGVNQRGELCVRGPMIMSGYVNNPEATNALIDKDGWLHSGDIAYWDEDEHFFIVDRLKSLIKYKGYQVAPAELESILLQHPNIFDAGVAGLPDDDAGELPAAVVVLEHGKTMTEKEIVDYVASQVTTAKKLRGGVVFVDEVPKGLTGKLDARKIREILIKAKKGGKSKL
A549 tox-2 – Nrf2 qHTS screen for inhibitors: A549 ARE-Fluc Cytotoxicity Counterscreen for Hit Validation. shares compounds with Nrf2 inh. A549 ARE-Fluc cells, cytotoxicity counterscreen. Potency, µM (highest dose often 46.1 µM), most hits filed as inhibitors. 2% of 1,400 active. AID 720523, 2013;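 also: cells exposed to compounds for 18 to 24 hours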
Nrf2 ARE inh – Nrf2 qHTS screen for inhibitors: Nrf2 A549 ARE-Fluc Confirmation Assay for Hit Validation | shares compounds with Nrf2 inh | A549 ARE-firefly luciferase reporter, luminescence | Potency, µM (top dose mostly 46.1 µM), most hits filed as inhibitors | 74% of 1,400 active; also: nearly all actives have a fitted effect of over 65% in size
Numbers stand for hits; i = inactive; ? = inconclusive; nt = no result shown; ! = repeats disagree. Unless noted, calls follow the shape of the dose curve; as a rule, active = well fitted curve in the direction sought with a large enough effect; inconclusive = small, poorly fitted or top-dose-only effect, or another doubt; inactive = no such curve, though single readings can be large; an effect the other way counts as inactive or inconclusive.

SMILES | Epigenetic derep | Nrf2 inh | PINK1 modulator | A549 tox-1 | Nrf2 ARE act | FLuc counter 3 | A549 tox-2 | Nrf2 ARE inh
CCOc1ccc(N2CC(c3nc4ccccc4n3Cc3cccc(C)c3)CC2=O)cc1 (configuration not stated) | i | ? | i | i | i | nt | nt | nt
C[C@]12C=CC(=O)C=C1CC[C@@H]1C2C(O)C[C@@]2(C)C1CC[C@]2(O)C(=O)COC(=O)CCC(=O)NC(CC(=O)O)C(=O)O (some centres not stated) | nt | 0.1µM | i | i | i | i | i | 0.26µM
COc1ccc(CN2CCC3(CC2)c2ccccc2[C@@H](NC(=O)c2ccccc2)[C@@H]3O)cc1O | nt | nt | i | nt | nt | nt | nt | nt
Cn1c(-c2cccc([N+](=O)[O-])c2)[n+](C)c2ccccc21 | i | ? | i | i | i | nt | nt | nt
CC(=NNC(=O)c1ccncc1)c1ccc2ccccc2c1O | nt | 2.6µM | i | ? | i | i | i | 4.1µM
Cc1oc(-c2cc(F)ccc2F)nc1CN1CCC(C(=O)N2CCOCC2)CC1 | nt | i | i | i | i | nt | nt | nt
O=S(=O)(c1ccc(-c2csc(=Nc3ccc(OC(F)(F)Cl)cc3)n2CCCO)cc1)N1CCCC1 | i | 6.5µM | i | ? | i | i | ? | 7.3µM
CC(=NNC(=S)N1CCC1)c1ccccn1 | nt | 0.13µM | i | ? | ? | i | ? | 0.65µM
COCC(=O)Nc1cc(C(=O)N2CCc3ccccc3C2)c2c(c1)nc(-c1ccncc1)n2C | nt | nt | i | nt | nt | nt | nt | nt
COc1ccc(-c2csc(NC(=O)c3ccc(S(=O)(=O)N4CCc5ccccc5C4)cc3)n2)cc1 | i | 5.17µM | i | i | i | i | i | i
CCN(CC)S(=O)(=O)c1ccc(/C=C/C(=O)Nc2ccc(Br)cc2F)cc1 | i | 9.2µM | ? | i | i | i | i | 4.6µM
C=CCn1c(O)c(N=NC(=S)Nc2ccccc2F)c2cc(S(=O)(=O)N3CCOCC3)ccc21 | i | 5.8µM | i | ? | i | i | i | nt
COc1ccc(CN2CCCC(c3nc(-c4ccncc4)ncc3-c3ccccc3C)C2)c(OC)c1 (configuration not stated) | nt | nt | i | nt | nt | nt | nt | nt
CCC(C(=O)OCC(=O)C1(O)CCC2C3CCC4=CC(=O)CCC4(C)C3C(O)CC21C)C(C)C (configuration not stated) | nt | 1.16µM | ? | i | i | i | i | nt
COc1ccc(NC(=O)Cn2c(=O)n(-c3ccccc3)c(=O)c3ccc(C(=O)NCc4ccc5c(c4)OCO5)cc32)cc1 | i | i | i | i | i | nt | nt | nt
O=c1cc(N2CCN(c3cccc(Cl)c3)CC2)[nH]c(=O)n1C1CCCCC1 | i | ? | i | ? | i | i | ? | nt
N#Cc1c(NC(=O)CSc2ncn[nH]2)sc2c1CCCCC2 | i | 0.366µM | i | i | i | 9.53µM | i | 1.64µM
Cc1ccc(-c2c[n+]3c(n2-c2ccccc2)SCC3)cc1 | i | 2.3µM | i | i | i | i | i | 10µM
Cc1cc(C)c(C)c(S(=O)(=O)N2CCN(c3ncnc4ccccc34)CC2)c1C | nt | 9.2µM | i | i | i | i | i | 9.2µM
Cn1c2cc(CO)sc2c2cnn(Cc3ccccc3F)c(=O)c21 | nt | i | nt | i | nt | nt | nt | nt
Cc1ccc(-c2c(C(=O)N/N=C/c3cccs3)nnn2-c2nonc2N)cc1 | nt | i | i | i | i | nt | nt | nt
COC(=O)c1cccc(NC(=O)Cn2cnc3ccccc3c2=O)c1 | i | i | i | i | i | nt | nt | nt
COc1ccc([C@H]2CC(=O)C=C(c3ccnc4ccc(Cl)cc34)C2)cc1 | nt | 7.3µM | i | i | i | i | i | 8.2µM
CC(C)c1ccc(NC(=O)c2cc3c(=O)oc4ccccc4c3s2)cc1 | i | i | i | i | i | nt | nt | nt
